PubChem BioAssay AID2132 (NMMLSC, 2009)
The source made the active and inactive calls.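 The calls were made as follows: active = inhibition above 20%; inactive = the rest.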 Peptide text beside a SMILES is read from it. * marks the point of attachment. Cbz = O=C(OCc1ccccc1)*

Assay: yeast 26S proteasome protease site inhibitors – biochemical, fluorogenic peptides, secondary, counter-screen for 26S proteasome disassembly project (AID 2132)
Settings: fluorogenic peptide cleavage rate, with Suc-LLVY-amc, at 100 µM, hits give high values

SMILES	inhibition
CC(=O)N1C(=O)C(=C2C=C(C)OC(C)=C2)c2ccccc21	45% (active)
CC(C)C[C@@H](C=O)NC(=O)[C@H](CC(C)C)NC(=O)[C@H](CC(C)C)NC(=O)OCc1ccccc1 (Cbz-Leu-Leu-Leu-aldehyde)	97% (active)
